Laboratory results reported in PubChem BioAssay AID1542 (National Center for Advancing Translational Sciences (NCATS), 2009).
Records with an inconclusive call do not appear. Activity calls are given as the source filed them. Calls follow the shape of the dose curve; as a rule, active = well fitted curve in the direction sought with a large enough effect; inconclusive = small, poorly fitted or top-dose-only effect, or effect the other way, or another doubt; inactive = no such curve, though single readings can be large or run the other way.

These compounds were tested against Pyruvate kinase PKM (Homo sapiens) (UniProt P14618) (assay: Secondary assay for Activators of Human Pyruvate Kinase M1 isoform). Details: purified hPK-M1, LDH-coupled NADH fluorescence kinetic; series mostly up to 57.5 µM; activity change, positive = activation: at the top concentration.
Sequence of Pyruvate kinase PKM (Homo sapiens) (P14618 whole entry, looked up, canonical isoform): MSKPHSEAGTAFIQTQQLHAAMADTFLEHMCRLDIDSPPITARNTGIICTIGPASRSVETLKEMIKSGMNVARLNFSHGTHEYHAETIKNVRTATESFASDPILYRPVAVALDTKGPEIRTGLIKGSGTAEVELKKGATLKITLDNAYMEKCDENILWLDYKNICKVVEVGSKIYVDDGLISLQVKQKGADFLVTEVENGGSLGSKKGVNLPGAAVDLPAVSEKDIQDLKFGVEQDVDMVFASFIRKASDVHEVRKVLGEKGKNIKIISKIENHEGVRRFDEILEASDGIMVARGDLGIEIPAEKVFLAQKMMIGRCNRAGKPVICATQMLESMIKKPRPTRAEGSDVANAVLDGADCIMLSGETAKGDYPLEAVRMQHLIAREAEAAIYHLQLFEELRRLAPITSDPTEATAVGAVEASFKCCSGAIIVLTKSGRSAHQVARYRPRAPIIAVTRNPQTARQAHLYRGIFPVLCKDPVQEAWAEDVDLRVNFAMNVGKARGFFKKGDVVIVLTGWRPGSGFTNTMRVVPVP
From the text: Confirmatory assay NIH Chemical Genomics Center [NCGC] Matthew G. Vander Heiden, M.D., Ph.D. [Harvard Medical School, 77 Avenue Louis Pasteur, Boston, MA 02115] NCGC Assay Overview: Human pyruvate kinase […] (hPK-M1)enzyme was supplied as a highly purified (>95% pure) preparation from Harvard Medical School and a secondary assay was used to evaluate compounds. This assay couples the formation of pyruvate from hPK-R using lactate dehydrogenase (LDH) and NADH. The depletion of NADH is followed in a fluorescent-based kinetic assay that follows the formation of pyruvate to lactate, as catalyzed LDH. Pyruvate kinase substrates, PEP and ADP, were present in the assay at 0.1 mM and 4 mM respectively. In this kinetic assay initial rates were determined by following the fluorescence of NADH depletion.
NCGC Assay Protocol Summary: Three uL of substrate mix (final concentration, 50 mM Tris-Cl pH 8.0, 200 mM KCl, 15 mM MgCl2, 0.1 mM PEP, 4.0 mM ADP, and 0.2 mM NADH) was dispensed into black-solid 1536 well plates. 23 nL of compounds were delivered by a pin tool and 1 uL of enzyme mix (final concentrations, 10 nM hPK-M1 and 1 uM of LDH) was added. Plates were immediately placed in ViewLux (Perkin Elmer) and NADH fluorescence was determined at 30 second exposure intervals for between 3 and 6 minutes. Data were normalized to the uninhibited controls.

Row | Compound | activity change, positive = activation
1 | Cc1cc2c(s1)c1cnn(Cc3ccccc3F)c(=O)c1n2C | 1.47% (inactive)
2 | Cc1cc2c(s1)c1cnn(Cc3cccc(F)c3)c(=O)c1n2C | 14.8% (inactive)
3 | Cc1cc2c(s1)c1cnn(Cc3c(F)c(F)cc(F)c3F)c(=O)c1n2C | 9.56% (inactive)
4 | COC/C=C/c1cc(F)c(S(=O)(=O)N2CCN(S(=O)(=O)c3ccc4c(c3)OCCO4)CC2)cc1F | -14.8% (inactive)
5 | O=S(=O)(NC1CCN(S(=O)(=O)c2ccc3c(c2)OCCO3)CC1)c1c(F)cccc1F | -0.701% (inactive)
6 | Cc1cc2c(s1)c1cnn(Cc3cccc(Cn4ncc5c6sc(C)cc6n(C)c5c4=O)c3F)c(=O)c1n2C | -9.29% (inactive)
7 | O=S(=O)(c1ccc2c(c1)OCCO2)N1CCN(S(=O)(=O)c2ccc3c(c2)OCCO3)CC1 | 4.7% (inactive)
8 | O=C(O)c1cc(F)c(S(=O)(=O)N2CCN(S(=O)(=O)c3ccc4c(c3)OCCO4)CC2)cc1F | 19.7% (inactive)
9 | O=C(O)Cc1cc(F)c(S(=O)(=O)N2CCN(S(=O)(=O)c3ccc4c(c3)OCCO4)CC2)cc1F | 19% (inactive)
10 | CS(=O)(=O)Nc1cccc(-c2cc(F)c(S(=O)(=O)N3CCN(S(=O)(=O)c4ccc5c(c4)OCCO5)CC3)cc2F)c1 | -9.36% (inactive)
11 | O=C(O)CCc1cc(F)c(S(=O)(=O)N2CCN(S(=O)(=O)c3ccc4c(c3)OCCO4)CC2)cc1F | 2.14% (inactive)
12 | O=C(N1CCc2ccc(S(=O)(=O)N3CCN(S(=O)(=O)c4ccc5c(c4)OCCO5)CC3)cc2C1)C(F)(F)F | -17.2% (inactive)
13 | Cc1cc2c(s1)c1cnn(Cc3ccc(Cl)cc3)c(=O)c1n2C | -0.421% (inactive)
14 | CCOC(=O)/C=C/c1cc(F)c(S(=O)(=O)N2CCN(S(=O)(=O)c3ccc4c(c3)OCCO4)CC2)cc1F | -2.46% (inactive)
15 | COCCCc1cc(F)c(S(=O)(=O)N2CCN(S(=O)(=O)c3ccc4c(c3)OCCO4)CC2)cc1F | -12% (inactive)
16 | Cc1cc2c(s1)c1cnn(Cc3ccc(F)cc3)c(=O)c1n2C | 7.03% (inactive)
17 | O=S(=O)(c1ccc2c(c1)OCCO2)N1CCN(S(=O)(=O)c2ccc3nc(Cl)c(Cl)nc3c2)CC1 | 28.8% (inactive)
18 | O=S(=O)(c1ccc2c(c1)OCCO2)N1CCN(S(=O)(=O)c2c(F)cccc2F)CC1 | 8.24% (inactive)
19 | COC(=O)c1cc(F)c(S(=O)(=O)N2CCN(S(=O)(=O)c3ccc4c(c3)OCCO4)CC2)cc1F | -0.231% (inactive)
20 | CC(C)c1cc2c(s1)c1cnn(Cc3ccccc3F)c(=O)c1n2C | 2.22% (inactive)

Row | Compound | activity change, positive = activation
21 | O=C(O)/C=C/c1cc(F)c(S(=O)(=O)N2CCN(S(=O)(=O)c3ccc4c(c3)OCCO4)CC2)cc1F | -16.2% (inactive)
22 | Cc1cc2c(s1)c1cnn(Cc3ccccc3F)c(=O)c1n2Cc1ccccc1F | 21.1% (inactive)
23 | Cc1nc2ccc(S(=O)(=O)N3CCN(S(=O)(=O)c4c(F)cccc4F)CC3)cc2s1 | 11.1% (inactive)
24 | O=S(=O)(c1ccc2nc(Cl)c(Cl)nc2c1)N1CCN(S(=O)(=O)c2c(F)cccc2F)CC1 | 17.4% (inactive)
25 | C[C@H]1CN(S(=O)(=O)c2ccc3c(c2)OCCO3)CCN1S(=O)(=O)c1c(F)cccc1F | 14.6% (inactive)
26 | C=Cc1cc2c(s1)c1cnn(Cc3ccccc3F)c(=O)c1n2C | -6.78% (inactive)
27 | Cn1c2cc(S(C)(=O)=O)sc2c2cnn(Cc3ccccc3F)c(=O)c21 | 23.4% (inactive)
28 | Cc1cc2c(s1)c1cnn(Cc3c(F)cccc3Cl)c(=O)c1n2C | 12.7% (inactive)
29 | Cn1c2cc(C(=O)O)sc2c2cnn(Cc3ccccc3F)c(=O)c21 | -11.8% (inactive)
30 | O=S(=O)(c1ccc2c(c1)OCCCO2)N1CCN(S(=O)(=O)c2c(F)cccc2F)CC1 | 4.66% (inactive)
31 | COc1ccc(S(=O)(=O)N2CCN(S(=O)(=O)c3c(F)cccc3F)CC2)cc1 | 5.64% (inactive)
32 | O=c1[nH]c2ccc(S(=O)(=O)N3CCN(S(=O)(=O)c4c(F)cccc4F)CC3)cc2[nH]c1=O | -22% (inactive)
33 | COc1ccc(S(=O)(=O)N2CCN(S(=O)(=O)c3ccc4c(c3)OCCO4)CC2)cc1 | -6.87% (inactive)
34 | O=S(=O)(c1c(F)cccc1F)C1CCN(S(=O)(=O)c2ccc3c(c2)OCCO3)CC1 | -23.9% (inactive)
35 | Cc1cc2c(s1)c1cnn(Cc3ccc(C(F)(F)F)cc3F)c(=O)c1n2C | 9.47% (inactive)
36 | CCOC(=O)CCc1cc(F)c(S(=O)(=O)N2CCN(S(=O)(=O)c3ccc4c(c3)OCCO4)CC2)cc1F | -4.06% (inactive)
37 | O=S(=O)(c1ccc2c(c1)OCCO2)N1CCN(S(=O)(=O)c2ccccn2)CC1 | -9.53% (inactive)
38 | O=S(=O)(NC1CCC(NS(=O)(=O)c2c(F)cccc2F)CC1)c1ccc2c(c1)OCCO2 (stereo not given) | 3.43% (inactive)
39 | O=S(=O)(NCC1CN(S(=O)(=O)c2c(F)cccc2F)C1)c1ccc2c(c1)OCCO2 | -5.12% (inactive)
40 | O=C1CN(S(=O)(=O)c2c(F)cccc2F)CCN1S(=O)(=O)c1ccc2c(c1)OCCO2 | -4.39% (inactive)
